Results taken from PubChem BioAssay (NCATS).
Records with an inconclusive call do not appear. Where a call stands in place of a potency, no number is given. Activity calls are given as the source filed them. The call rests on the fitted dose curve; in most records, active means well fitted inhibition curve with a large enough effect; inconclusive means small, poorly fitted or top-dose-only effect; inactive means flat fitted curve, though single readings scatter.

Assays:
Experiment in all cases: qHTS profiling for inhibitors of Plasmodium falciparum proliferation (AID 504749); further: nearly all actives have a fitted effect of over 60% in size
Conditions in all cases: P. falciparum in erythrocytes, SYBR Green DNA, 72 h; series mostly up to 28.7 µM
CP194 = tested on: CP194
How it was run: (§1)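 P. falciparum-infected erythrocytes (0.3% parasitemia, 2.5% hematocrit) incubated with compound 72 h at 37 C, 5% CO2. Parasite DNA detected by SYBR Green after lysis, overnight at room temperature; normalised to 0.29 uM artemisinin and DMSO.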

CP201 = tested on: CP201
How it was run: as §1

CP203 = tested on: CP203
How it was run: as §1

CP211 = tested on: CP211
How it was run: as §1

CP215 = tested on: CP215
How it was run: as §1

CP217 = tested on: CP217
How it was run: as §1

CP237 = tested on: CP237
How it was run: as §1

CP238 = tested on: CP238
How it was run: as §1

CP247 = tested on: CP247
How it was run: as §1

CP250 = tested on: CP250
How it was run: as §1

CP252 = tested on: CP252
How it was run: as §1

CP256 = tested on: CP256
How it was run: as §1

CP260 = tested on: CP260
How it was run: as §1

CP265 = tested on: CP265
How it was run: as §1

CP266 = tested on: CP266
How it was run: as §1

CP268 = tested on: CP268
How it was run: as §1

CP269 = tested on: CP269
How it was run: as §1

CP286 = tested on: CP286
How it was run: as §1

CP291 = tested on: CP291
How it was run: as §1

CP262 = tested on: CP262
How it was run: as §1
Potency means the concentration at half of the fitted maximal effect.

SMILES	Potency (CP194)	Potency (CP201)	Potency (CP203)	Potency (CP211)	Potency (CP215)	Potency (CP217)	Potency (CP237)	Potency (CP238)	Potency (CP247)	Potency (CP250)	Potency (CP252)	Potency (CP256)	Potency (CP260)	Potency (CP265)	Potency (CP266)	Potency (CP268)	Potency (CP269)	Potency (CP286)	Potency (CP291)	Potency (CP262)
F[Si-2](F)(F)(F)(F)F	inactive	inactive	inactive	inactive	inactive	inactive	inactive	inactive	inactive	inactive	inactive	inactive	inactive	inactive	inactive	inactive	inactive	inactive	inactive	
O=C(O)CCCC/C=C(\c1ccccc1)c1cccnc1	inactive	inactive	inactive	inactive	inactive	inactive	inactive	inactive	inactive	inactive	inactive	inactive	inactive	inactive		inactive	inactive	inactive	inactive	inactive
C(=C\c1ccncc1)/c1ccccc1	inactive	inactive	inactive	inactive	inactive	inactive	inactive	inactive	inactive	inactive	inactive	inactive	inactive	inactive	inactive	inactive	inactive	inactive		
Oc1ccc(Cl)c2c1CCC2	inactive	inactive	inactive	inactive	inactive	inactive	inactive	inactive	inactive	inactive	inactive	inactive	inactive	inactive		inactive	inactive	inactive	inactive	inactive
CN(C)C=Nc1c(I)cc(I)c(CCC(=O)O)c1I	inactive	inactive	inactive	inactive	inactive	inactive	inactive	inactive	inactive	inactive	inactive	inactive	inactive	inactive	inactive		inactive	inactive	inactive	inactive
Cc1cccc(C)c1NC(=O)NC1=CCCN1C	inactive	inactive	inactive	inactive	inactive	inactive	inactive	inactive	inactive	inactive	inactive	inactive	inactive	inactive		inactive	inactive	inactive	inactive	inactive
CC(=O)Oc1cccc(C(=O)O)c1OC(C)=O	inactive	inactive	inactive	inactive	inactive	inactive	inactive	inactive	inactive	inactive	inactive	inactive	inactive	inactive	inactive	inactive	inactive	inactive	inactive	inactive
OCl	inactive	inactive	inactive	inactive	inactive	inactive	inactive	inactive	inactive	inactive	inactive	inactive	inactive	inactive	inactive	inactive	inactive	inactive	inactive	inactive
ClC(Cl)Cl	inactive	inactive	inactive	inactive	inactive	inactive	inactive	inactive	inactive	inactive	inactive	inactive	inactive	inactive	inactive	inactive	inactive	inactive	inactive	inactive
CCCCCCCCCCCCOCCCN	inactive	inactive	inactive	inactive	inactive	inactive	inactive	inactive	inactive	inactive	inactive	inactive	inactive	inactive	inactive	inactive	inactive	inactive	inactive	inactive
CC(O)CN(C)C (centres undefined)	inactive	inactive	inactive	inactive	inactive	inactive	inactive	inactive	inactive	inactive	inactive	inactive	inactive	inactive		inactive	inactive	inactive	inactive	inactive
COc1ccc2c(c1)OC(C)(C)C(c1ccccc1)C2c1ccc(OCCN2CCCC2)cc1 (centres undefined)	6.75 µM (active)	5.36 µM (active)	12 µM (active)	10.7 µM (active)	9.53 µM (active)	3.16 µM (active)	3.98 µM (active)	11.2 µM (active)	2.51 µM (active)	4.47 µM (active)	3.98 µM (active)	4.47 µM (active)	3.98 µM (active)	3.98 µM (active)	15.1 µM (active)		5.36 µM (active)	3.16 µM (active)	6.01 µM (active)	4.78 µM (active)
O=C1[O][Bi][O]c2ccccc21	inactive	inactive	inactive	inactive	inactive	inactive	inactive	inactive	inactive	inactive	inactive	inactive	inactive	inactive		inactive	inactive	inactive	inactive	inactive
CCCCCCOC(=O)c1cccnc1	inactive	inactive	inactive	inactive	inactive	inactive	inactive	inactive	inactive	inactive	inactive	inactive	inactive	inactive		inactive	inactive	inactive	inactive	inactive
